We go through 69 compounds from ChEMBL document CHEMBL3988442, “University of Dundee, Small-Polar-MMV Screening Library” (2021).

Hit rate of the full screen: of about 38,000 compounds, about 1,200 (3.2%) showed an effect of 50% or more. The median lay at about -58%. What follows is part of a selection rich in strong results, with near analogues and random picks from the rest.

The assay deals with Plasmodium falciparum. In words: Calibr Malaria Delayed Death Assay SOP. The class given is functional, organism-based. Also on record: scale not given: in the data most compounds retested in dose-response had high values. To be noted: concentration 4.99e-06 (unit not given; other assays of the set use mol/L).
For the compound `Cc1cc(C(=O)N2CCCC(c3cc(C(F)(F)F)[nH]n3)C2)[nH]n1` (centres undefined), the “Percent Effect” value is listed as -117%.

As for `CCOC(=O)CNC(=O)N1CCc2onc(-c3ccc(Cl)cc3)c2C1`, the “Percent Effect” value came out at -35.73%.

In the case of `CCn1cnnc1CNC(=O)c1cc(F)ccc1OC`, the “Percent Effect” value is reported as -155.2%.

`CO[C@@H]1CC[C@H]2[C@H]1OCCN2Cc1ccccn1.O=C(O)C(F)(F)F.O=C(O)C(F)(F)F`: the “Percent Effect” value is -69.16%.

On to `CCCNCc1cn(Cc2ccccc2)nc1-c1cccnc1.Cl`, for which the “Percent Effect” value is recorded as 57.61%.

For the compound `CCCNC(=O)c1cccc(CNCc2csc(C(C)(C)C)n2)c1`, the “Percent Effect” value is 23.22%.

For the compound `Cc1n[nH]c(C)c1-c1cc(-c2cccc(O)c2)nc(N)c1C#N`, the “Percent Effect” value is on record as -75.89%.

Consider `Cc1c(CN2CC[C@@H](N3CCC(O)CC3)[C@H](O)C2)[nH]c2ccc(F)cc12`, for which the “Percent Effect” value came to -24.81%.

As for `COc1cc(F)ccc1-c1cc(N)ccn1`, the “Percent Effect” value was found to be 50.95%.

As to `CN1CCC2(CC1)C(=O)N(c1cccnc1)c1ccc(F)cc12.Cl`, the “Percent Effect” value is given as 58.26%.

For the compound `Cc1cc(CNc2cncc(C(=O)N(C)C)n2)c2[nH]c(C)c(C)c2c1`, the “Percent Effect” value is -64.7%.

`CC(C)c1nc(C2CCCN(C(=O)CCn3ccccc3=O)C2)no1` (centres undefined): the “Percent Effect” value is -110.1%.

With `Cl.Cl.OC(CN1CCN(Cc2cc(F)ccc2F)CC1)C1CC1` (centres undefined), the “Percent Effect” value was 0.4009%.

With `CCN1CCCC(C)(C(=O)NCc2nccn2Cc2ccccc2)C1` (centres undefined), the “Percent Effect” value was 29.31%.

Consider `Cc1nnc([C@@H]2CC[C@@H]3[C@@H](CCN3C3CCC3)O2)o1`, for which the “Percent Effect” value was -20.01%.

Regarding `Cc1cc(C)nc(N2CCCC(C(=O)Nc3n[nH]c(C(C)C)n3)C2)n1` (centres undefined), the “Percent Effect” value is reported as -27.75%.

Turning to `O=C(Nc1ccc(=O)n(Cc2ccccc2Cl)c1)C1CC1`, the “Percent Effect” value was -14.36%.

As to `c1ccc(OCc2nc(CNCCn3cccn3)cs2)cc1`, the “Percent Effect” value is listed as 20.38%.

As for `Cc1cnc(N2C[C@H]3CCN(CC4CC4)C[C@H]3C2)nc1.O=C(O)C(F)(F)F`, the “Percent Effect” value worked out at 63.65%.

`CN(Cc1ccco1)[C@@H]1CN(Cc2cccnc2)[C@@H]2CCCO[C@H]12.O=C(O)C(F)(F)F.O=C(O)C(F)(F)F.O=C(O)C(F)(F)F`: the “Percent Effect” value was -47.89%.

`CN(Cc1cccnc1)[C@@H]1CN(Cc2ccccn2)[C@@H]2CCCO[C@H]12`: the “Percent Effect” value is given as 50.75%.

For the compound `c1ccc(C2CN(C3CC3)CC3(CCN(Cc4cscn4)CC3)C2)cc1` (centres undefined), the “Percent Effect” value is recorded as 80.59%.

Regarding `COc1cccc(C2CCCN2C(=O)NCCCn2cccn2)c1` (centres undefined), the “Percent Effect” value is given as -100.5%.

For the compound `O=C(O)C(F)(F)F.O=C(O)C(F)(F)F.c1ccc(CN2CCC3(CC2)CCN(c2ccccn2)C3)nc1`, the “Percent Effect” value came out at -1.583%.

`COc1ccc(CN2C[C@@H]3OCCN(CCN(C)C)[C@@H]3C2)cc1.O=C(O)C(F)(F)F.O=C(O)C(F)(F)F.O=C(O)C(F)(F)F`: the “Percent Effect” value was found to be 65.18%.

On to `Cc1nc(C(=O)N2CCN(S(C)(=O)=O)CC2)c(-c2ccccc2)s1`, for which the “Percent Effect” value is recorded as -18.55%.

For the compound `Cc1cc(C(C)NCCN2CCC(N(C)C)CC2)c(C)s1` (centres undefined), the “Percent Effect” value is reported as 81.06%.

In the case of `CC(C)(C)c1oc(C(N)=O)cc1CN1CCCCC(N)C1` (centres undefined), the “Percent Effect” value is 3.928%.

Turning to `CCOc1ccc2[nH]c(=O)c(CN3CCN(S(N)(=O)=O)CC3)cc2c1`, the “Percent Effect” value is -148.7%.

For the compound `Cc1nn(C)cc1-c1cc(C(F)(F)F)nc(NC2CCN(C)CC2)n1`, the “Percent Effect” value is listed as -72.67%.

On to `CCn1ccnc1CN1CCCC(CO)(CCCc2ccccc2)C1` (centres undefined), for which the “Percent Effect” value is listed as 5.561%.

Regarding `Cc1cc(-n2cccn2)ccc1CN1CCOCC(CN(C)C)C1` (centres undefined), the “Percent Effect” value turned out to be 73.33%.

For the compound `COCCN(C)C(=O)NCCc1coc(-c2ccc(C)cc2)n1`, the “Percent Effect” value is -79.36%.

Take `CCOc1nn(CC)cc1-c1nnc(SCc2cccnc2)n1C`: the “Percent Effect” value is -73.46%.

As for `CN1CCN(c2ccccc2NC(=O)NCC[S+](C)[O-])CC1` (centres undefined), the “Percent Effect” value was -127.8%.

As for `Cn1cccc1C(O)CNC(=O)COc1ccccc1F` (centres undefined), the “Percent Effect” value turned out to be -31.9%.

Regarding `Cc1c(F)cc(C(=O)O)cc1S(=O)(=O)Nc1ccc(F)c(C#N)c1`, the “Percent Effect” value was -35.67%.

`Cc1cc2[nH]c(CN3CCCCC3c3cccc(F)c3)cc(=O)n2n1` (centres undefined): the “Percent Effect” value was -66.54%.

Take `Cc1cc(CN(C)C(=O)c2ccc(OCC(F)(F)F)nc2)no1`: the “Percent Effect” value is recorded as -117.9%.

On to `Cc1c(COC(C)C)cccc1NC(=O)N1CC[C@H](O)C1`, for which the “Percent Effect” value is given as -81.26%.

For `COc1ccc(C(C(=O)O)N(C)CCN2CCOCC2)c(C)c1` (centres undefined), the “Percent Effect” value was -92.34%.

Take `CC(C)C(=O)N1CCN(Cc2csc(-c3ncccn3)n2)CC1`: the “Percent Effect” value is recorded as -79.45%.

Regarding `Cc1cccc(-c2ncc(CNC(C)Cc3ncccc3C)cn2)c1` (centres undefined), the “Percent Effect” value was -10.25%.

For the compound `CCc1ccccc1OCC(=O)N1CCOCC1c1ncon1` (centres undefined), the “Percent Effect” value stood at -47.11%.

`NC(=O)C1(c2cnccn2)CCCN1Cc1ccccn1` (centres undefined): the “Percent Effect” value is given as -37.82%.

`CC(C)Oc1cc(N2C[C@H](C3CC3)[C@@H](N)C2)nc(N)n1`: the “Percent Effect” value was -219.2%.

With `CC(C)n1cc(N2CC(C(=O)N3CCN(C)CC3)CC2=O)cn1` (centres undefined), the “Percent Effect” value is listed as -61.38%.

As to `Cc1cc2c(c(-c3cncc(C(=O)N4CCCC4)n3)c1)OC(CN)C2` (centres undefined), the “Percent Effect” value amounted to 3.853%.

For `Cc1ncoc1C(=O)N1CC[C@@H](O)[C@@H](O)[C@H](N2CCC(F)(F)CC2)C1`, the “Percent Effect” value is given as -177.2%.

In the case of `CCN1CC2(CC1=O)CN(C(C)=O)CCN(C(=O)NC)C2` (centres undefined), the “Percent Effect” value was -42.52%.

For the compound `Cc1cc(N(C)CCN(C)C)n2nc(C)cc2n1`, the “Percent Effect” value is recorded as -114.6%.

`Cl.Cl.O=C([C@H]1CCCN1)N1CC2(CCNCC2)c2cc(Cl)ccc21`: the “Percent Effect” value was found to be 58.74%.

In the case of `Cc1ncccc1C(=O)Nc1cccc(OCC(F)F)n1`, the “Percent Effect” value was found to be -105.7%.

In the case of `COc1c(C)cnc(CN2CCOC(Cn3cc(C)cn3)C2)c1C` (centres undefined), the “Percent Effect” value is -74.84%.

As to `CN(C)C(=O)CC1CC2(CCN(Cc3cccs3)CC2)c2ccccc21.O=C(O)C(F)(F)F` (centres undefined), the “Percent Effect” value is listed as 22.44%.

For `CCOc1cccc(CNc2ccccc2Cl)c1O`, the “Percent Effect” value is recorded as -149%.

For `Cc1ccoc1C(=O)N1CCO[C@H]2[C@H](OCc3ccncc3)CC[C@@H]21`, the “Percent Effect” value was -118.2%.

With `CC(C)Oc1ccc(C(O)CNCc2ccccc2C(F)(F)F)cc1` (centres undefined), the “Percent Effect” value stood at 82.7%.

In the case of `CNc1nc2ncc(Cl)cc2cc1C#N`, the “Percent Effect” value is -168.4%.

As to `Cc1cc(N(Cc2ccccc2F)C2CC2)n2nc(C(F)(F)F)nc2n1`, the “Percent Effect” value came to -0.7756%.

`O[C@H]1[C@H](NCCc2cnccn2)c2ccccc2C12CCNCC2`: the “Percent Effect” value is reported as -10.61%.

`CC1=C(c2ccc(C)cc2)S(=O)(=O)N=C1N1CCc2ccccc21`: the “Percent Effect” value turned out to be -28.82%.

`Cc1cccc(NC(=O)[C@@H]2CCCN2Cc2nc3ccccc3o2)n1`: the “Percent Effect” value is reported as -70.67%.

Take `CN(C)CCN(Cc1ccc(Cl)cc1)C(=O)c1cnccn1`: the “Percent Effect” value is given as 32.67%.

Turning to `COC1COC2(CCN(Cc3cccc(C#N)c3)CC2)C1.O=C(O)C(F)(F)F` (centres undefined), the “Percent Effect” value was -4.356%.

`CCC(CC)CN1CCN(CC(=O)Nc2cccc3nsnc23)CC1`: the “Percent Effect” value was -38.36%.

As for `Cc1cc(C)n(C2CN(CC(=O)N(C)Cc3cnn(C)c3)C2)n1`, the “Percent Effect” value is -103.6%.

As to `Cc1cnccc1N1CCN(C[C@]2(O)CCCN3CCCC[C@@H]32)CC1`, the “Percent Effect” value was 73.88%.

For `Cc1ccc(C(=O)O)cc1CNC(=O)CN1CC[C@](C)(O)C(C)(C)C1`, the “Percent Effect” value is -2.954%.
